Screen size: about 340,000 compounds; about 2,100 (0.62%) were called active. Only a sample is shown. Entries with a potency or affinity are not part of this list. A number with no mark means an inactive call.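 The calls were made as follows: active = first-screen hits whose inhibition reached a set limit at any dose in the follow-up dose series; inconclusive = inhibition above the set first-screen limit but never retested; inactive = the rest.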

Rac GTPase-activating protein 1 (Homo sapiens), sequence (Q9H0H5 whole entry, looked up): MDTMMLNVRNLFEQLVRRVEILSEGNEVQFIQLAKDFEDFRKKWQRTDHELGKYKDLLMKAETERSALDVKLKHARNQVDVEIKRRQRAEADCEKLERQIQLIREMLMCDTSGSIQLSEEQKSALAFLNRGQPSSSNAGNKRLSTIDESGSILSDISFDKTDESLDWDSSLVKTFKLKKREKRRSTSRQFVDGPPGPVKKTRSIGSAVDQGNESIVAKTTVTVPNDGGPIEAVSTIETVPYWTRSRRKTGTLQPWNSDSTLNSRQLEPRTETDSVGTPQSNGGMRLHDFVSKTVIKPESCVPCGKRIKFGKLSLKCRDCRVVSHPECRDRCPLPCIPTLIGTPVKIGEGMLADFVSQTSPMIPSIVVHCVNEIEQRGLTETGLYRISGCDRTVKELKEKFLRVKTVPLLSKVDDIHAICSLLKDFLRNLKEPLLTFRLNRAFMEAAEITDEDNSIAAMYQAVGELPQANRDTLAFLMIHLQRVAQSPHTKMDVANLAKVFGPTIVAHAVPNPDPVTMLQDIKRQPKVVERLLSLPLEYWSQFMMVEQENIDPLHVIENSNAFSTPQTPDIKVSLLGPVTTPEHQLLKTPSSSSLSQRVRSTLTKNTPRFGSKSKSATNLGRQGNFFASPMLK

This assay has as its target Rac GTPase-activating protein 1 (Homo sapiens) (UniProt Q9H0H5). In words: blockers of MgcRacGAP-driven Rac1 GTP hydrolysis – biochemical, ADP Hunter fluorescence, primary and confirmatory, confirmation (AID 624330).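 Also: fluorescence reports GDP produced by GAP-driven GTP hydrolysis.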 Conditions: MgcRacGAP-stimulated Rac1 GTP hydrolysis, at 30 µM, active compounds read high, GST-tagged Rac1 F28L mutant substrate.
As to `O=C(CN(Cc1ccc(Br)cc1)S(=O)(=O)c1ccccc1)NCc1ccccn1`, the inhibition is 11.6%.

For `C/C(=N\NC(=O)CSc1nc2ccccc2s1)c1cccnc1`, the inhibition was 2.25%.

For `COc1cc(OC)c(NC(=O)CCNS(=O)(=O)c2ccc3c(c2)CC(C)N3C(C)=O)cc1Cl` (stereo not given), the inhibition was -10.2%.

Turning to `COc1cc(/C=N/NC(=O)c2c(C)nc3ccc(Cl)cn23)cc(OC)c1OC`, the inhibition was 0.19%.

For the compound `COc1ccc(NC(=O)c2ccc(CN3CCc4ccccc4C3)cc2)cc1OC`, the inhibition was 4.51%.

For the compound `COc1ccc(C(=O)/C=C/c2ccc(O)cc2)c(O)c1C/C=C(\C)CCC=C(C)C`, the inhibition was 1.5%.

As to `COc1ccc(C(=O)/C=C/c2ccc(O)cc2)c(O)c1CC=C(C)C`, the inhibition is 7.57%.

For `CCCOc1ccc(OCCN2CCCC(C)C2)cc1` (stereo not given), the inhibition was 20%.

For `O=C(CSc1ncnc2sccc12)NCc1ccc2c(c1)OCO2`, the inhibition was 4.24%.

Consider `Nc1cccc([N+](=O)[O-])c1`, for which the inhibition was 0.03%.

For the compound `O=[N+]([O-])c1cccc(S(=O)(=O)c2cccc([N+](=O)[O-])c2)c1`, the inhibition is 4.34%.

On to `CN(C)c1ccc(/C=N/NC(=O)c2ccc3c(c2)OCO3)cc1`, for which the inhibition was 16.6%.

`Cc1c(F)cccc1NS(=O)(=O)c1ccc2c(c1)n(C)c(=O)c(=O)n2C`: the inhibition was -0.09%.

As for `Cc1c(CN2CCC(C(=O)Nc3cccc(-c4cccc(Cl)c4)c3)CC2)cnn1C`, the inhibition was 11.7%.

Consider `Cn1c(SCc2ccccc2)nc2c1c(=O)[nH]c(=O)n2C`, for which the inhibition is -7.97%.

Turning to `C#CCNC(=O)C1=C[C@@H](C(C)(C)C)C[C@@H](OCc2ccc(CO)cc2)O1`, the inhibition is 7.54%.

Consider `COc1ccc(-c2cc(=O)c3c(O)cc(O)cc3o2)cc1`, for which the inhibition is -5.2%.

As to `O=c1cc(-c2ccc(O)cc2)oc2cc(O)cc(O)c12`, the inhibition is 14.4%.

Consider `O=c1cc(-c2ccc(O)c(O)c2)oc2ccc3ccccc3c12`, for which the inhibition is 2.51%.

As to `O=c1cc(-c2ccccc2)oc2cccc(O)c12`, the inhibition was 0.53%.

As to `COc1cccc(/C=C/C(=O)OCC(=O)Nc2nnc(-c3ccccc3)o2)c1`, the inhibition is 4.25%.

On to `Cc1c(NC(=O)c2ccc(S(=O)(=O)Nc3ccccc3F)cc2)c(=O)n(-c2ccccc2)n1C`, for which the inhibition is 4.66%.

For `Cc1c(C=O)c2ccccc2n1CC(=O)N1CCc2ccccc2C1`, the inhibition is 10.2%.

With `O=C(CC(c1ccccc1)c1ccccc1O)NCc1ccco1` (stereo not given), the inhibition is 15.2%.

In the case of `O=S1c2ccccc2Oc2ccccc21`, the inhibition was -3.3%.

Regarding `O=C1c2ccccc2OCOc2ccccc21`, the inhibition is 2.81%.

For the compound `CCCCn1c(CN2C(=O)c3ccccc3C2=O)nc2ccccc2c1=O`, the inhibition is 4.82%.

Regarding `CCOC(=O)C1CCCN(S(=O)(=O)c2ccc3ccccc3c2)C1` (stereo not given), the inhibition is 3.67%.

For the compound `CCOc1ccc(NC(=O)C(C)NC(=O)c2ccccc2Cl)cc1S(=O)(=O)N1CCCC1` (stereo not given), the inhibition was -0.23%.

On to `COC(=O)c1c(NC(=O)CSc2nccn2C)sc(C)c1C`, for which the inhibition was -3.2%.

With `COc1ccc(Cl)cc1NC(=O)CNCC(c1ccccc1)N(C)C` (stereo not given), the inhibition is 21.9%.

On to `COc1ccc(CCNC(=O)CSc2ccccc2)cc1OC`, for which the inhibition is -5.12%.

As for `Cc1cc(NC(=O)CNCC(c2ccccc2)N(C)C)c([N+](=O)[O-])cc1C` (stereo not given), the inhibition is 13.9%.

As for `CCOC(=O)c1cc(NC(=O)CNCC(c2ccccc2)N(C)C)cc(C(=O)OCC)c1` (stereo not given), the inhibition was 16.1%.

For the compound `COc1ccc(CCNC(=O)Cc2ccccc2)cc1OC`, the inhibition is 10%.

For the compound `Cc1ccc(Cl)cc1NC(=O)CNCC(c1ccccc1)N(C)C` (stereo not given), the inhibition was 30.3%.

Consider `COc1ccc(C)cc1S(=O)(=O)N(C)CC(=O)N1CCC(C(N)=O)CC1`, for which the inhibition is -7.33%.

`O=C(CSCC(=O)OCn1nnc2ccccc2c1=O)Nc1ccc(Cl)cc1`: the inhibition was 7.19%.

As for `CCc1nc(N2CCC3(CC2)OCCO3)c2nnn(Cc3ccccc3)c2n1`, the inhibition is 0%.

Take `CCCn1c(=NC(=O)CCS(=O)(=O)c2ccccc2)sc2cc(S(N)(=O)=O)ccc21`: the inhibition is -5.12%.

For the compound `CCC(=O)N1CCC(c2ccc(OC)cc2)=N1`, the inhibition was 1.71%.

In the case of `CCC(=O)Nc1nnc(S(=O)(=O)N(CC)c2cc(C)cc(C)c2)s1`, the inhibition is 3.75%.

Take `Cc1ccn2c(NC3CCCC3)c(-c3ccsc3)nc2c1`: the inhibition is 13.1%.

Regarding `Cc1ccc2nc(-c3ccncc3)c(NC3CCCC3)n2c1`, the inhibition was -17.4%.

As for `O=C(Nc1ccc(Cl)cc1)C1CCN(C(=O)c2cccs2)CC1`, the inhibition was 6.08%.

On to `Cc1ccc2occ(C(c3nnnn3Cc3ccccc3)N3CCOCC3)c(=O)c2c1` (stereo not given), for which the inhibition was 7.16%.

Take `C=C1CC(C(=O)N/N=C/c2ccccc2)C1`: the inhibition was 11.8%.

`O=[N+]([O-])c1ccc(C=NNC(=S)NN=Cc2ccc([N+](=O)[O-])cc2)cc1`: the inhibition is -0.77%.

For `O=C(NN=Cc1ccc(O)cc1)C(=O)NN=Cc1ccc(O)cc1`, the inhibition is 28.3%.

As to `O=C(NN=Cc1ccc(F)cc1)C1CC1`, the inhibition is 6.86%.

As to `O=C(Nc1cccc(NC(=O)c2ccco2)c1)c1ccc2c(c1)OCCO2`, the inhibition is 2.32%.

As to `O=C(Nc1ccc(NC(=O)c2ccc3c(c2)OCCO3)cc1)c1ccccc1`, the inhibition was 1.42%.

In the case of `O=C(NC1CCCCCC1)c1ccc[nH]c1=S`, the inhibition is 5.17%.

As for `COc1ccc(NC(=O)CSc2nnc3ccc(-c4cccnc4)nn23)c(OC)c1`, the inhibition was -2.52%.

Take `COc1ccc(/C=N\N=C2/SC(CC(=O)O)C(=O)N2c2ccc(O)cc2)cc1OC` (stereo not given): the inhibition was 2.46%.

Turning to `O=C1CS/C(=N/N=C/c2ccccc2)N1c1ccc(O)cc1`, the inhibition is 8.23%.

Regarding `COc1ccc(/C=N\N=C2/SC(CC(=O)O)C(=O)N2c2ccc(O)cc2)cc1` (stereo not given), the inhibition is 3.73%.

`COc1ccc(/C=N/N=C2\SCC(=O)N2c2c(C)n(C)n(-c3ccccc3)c2=O)cc1OC`: the inhibition is 5.82%.

Consider `O=C(NCCC1=CCCCC1)C(=O)c1c[nH]c2ccccc12`, for which the inhibition was 1.95%.

Turning to `Cc1ccc(S(=O)(=O)[N-]c2nc3ccccc3nc2-[n+]2cc(C)cc(C)c2)cc1`, the inhibition was 9.42%.

The values are drawn from PubChem BioAssay AID624330 (Southern Research Specialized Biocontainment Screening …, 2012).
